# Screens from PubChem.
# Pf growth 96h: P. falciparum growth inhibition at 96 hour, primary screen for plastid delayed-death inhibitors; AID 504834; P. falciparum luciferase reporter growth, 96 h; 6.9% of 320,000 active; Potency, µM (series often up to 28.7 µM), without a hit: at the highest dose activity change, negative = inhibition, hits mostly inhibitors; also: potency is read from the fitted curve at half-maximal effect; % is scaled to controls: 0 for no effect and ±100 for the full control effect
#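 Erythrocytes infected with luciferase-expressing P. falciparum were dispensed at 2% hematocrit and 0.05% parasitemia (final), then incubated with compounds 96 hours at 37 C in 5% CO2. Luminescence after detection reagent addition reported growth.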
# Shiga toxin inh: Shiga toxin inhibition. 9.2% of 290,000 active. Vero cells, Shiga toxin protein synthesis inhibition reporter. inhibition, % at 38.7 µM; in the data active = inhibition mostly above about 28%, no sharp cut-off; inactive = mostly below about 43%; also: 0% is about no effect
# HCV inhibitor: HCV inhibition. Huh7.5.1 HCVcc-Cre infection, luciferase reporter, 44 h. Potency, µM (top dose mostly 41.8 µM), inactives show at the highest dose activity change, negative = inhibition, usual class: inhibitors. 3.4% of 340,000 active; also: potency is read from the fitted curve at half-maximal effect; % is scaled to controls: 0 for no effect and ±100 for the full control effect
#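 HCVcc-Cre virus at an moi near 0.5 was added right after compound to cells cultured 4 h from seeding (1,000 cells/well). Luciferase activity was determined 44 h later, 15 min after substrate addition at RT.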
# HCMV antiviral: human cytomegalovirus inhibition; HFF cells, HCMV-luciferase reporter, 72 h; hits give low values; activity change, negative = inhibition, % at 57.5 µM; 4.5% of 410,000 active; AID 1259415; in the data active = activity change below about -60%; inconclusive = no clear call, values can overlap the other calls; inactive = above about -39%; also: % is scaled to controls: 0 for no effect and ±100 for the full control effect
#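 Two compound doses tested in HFFs infected with HCMV-luciferase, MOI 1 PFU/cell, 72 h at 37C. Lysate luminescence read with OneGlo; data normalized against buffer-only and 10uM Salinomycin inhibitor controls.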
# Pf growth 48h: P. falciparum growth inhibition at 48 hours (one generation) | AID 504832 | P. falciparum luciferase growth in erythrocytes, 48 h | 5.9% of 310,000 active | Potency, µM (series often up to 28.7 µM), for inactives: at the highest dose activity change, negative = inhibition, most hits filed as inhibitors; also: potency is read from the fitted curve at half-maximal effect; % is scaled to controls: 0 for no effect and ±100 for the full control effect
#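 Compounds are pin-transferred into medium, infected erythrocytes (2% hematocrit, 0.1% parasitemia final) are added, and plates sit one parasite generation at 37 C in 5% CO2. Detection reagent is then added and luminescence measured.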
# Cycloheximide cs: counter-screen hit for Shiga toxin inhibitors, cycloheximide; cell reporter, cycloheximide protein synthesis inhibition counterscreen; max response, %; 12% of 300,000 active; in the data active = max response mostly above about 13%, no sharp cut-off; inactive = mostly below about 14%; also: read at 38.3 µM for the half of the compounds with a filed dose; 0% is about no effect
# * = called active by the depositor; ? = inconclusive; / = not tested or not shown; + = active, no number; [ ] = remark or other dose. Only some compounds are listed: those with a hit (about 21% of all), similar ones and a draw of the others. Unless noted, calls follow the shape of the dose curve; as a rule, active = well fitted inhibition curve with a large enough effect; inconclusive = small, poorly fitted or top-dose-only effect, or another doubt; inactive = no such curve, though single readings can be large or run the other way.
SMILES,Pf growth 96h,Shiga toxin inh,HCV inhibitor,HCMV antiviral,Pf growth 48h,Cycloheximide cs
O=C(/C=C/c1ccc(-c2cccc([N+](=O)[O-])c2)o1)N1CCOCC1,54.9%,145.5*,?,-61.2*,97.1%,31.1*
Cc1ccccc1-c1nnc(SCc2ccc(F)cc2)o1,4.1%,45.4*,?,43.1,42.8%,30.2*
CCC(Sc1ncccc1C(=O)Oc1ccccc1Cl)C(=O)Nc1ccccc1OC (centres undefined),/,/,/,-20.9,/,/
COc1ccc(OCCSc2nnc3sc4ccccc4n23)cc1,/,66.9,17.4%,7.8,?,59.7*
Cc1cc2nc(-c3ccc(SCC(=O)Nc4nccs4)nc3)[nH]c2cc1C,?,15.3,6.8%,?,0.0%,39.0*
CCN(CC(=O)Nc1ccc2c(c1)OCCO2)C(=O)/C=C/c1ccc(OC)cc1OC,12.3%,59.8*,/,28.7,13.2%,28.5*
CCN(CC)CCn1c2ccccc2c2cnc(N)c(C#N)c21,2.62µM*,-7.6,10µM*,-97.7*,2.62µM*,-4.0
COc1cc(-c2nc3ccc4ccccc4c3c3c2CCC3)cc(OC)c1OC,47.4%,25.4,5.62µM*,41.4,15.1%,0.7
CC(C)OC(=O)CSc1nnnn1-c1ccc2c(c1)OCCO2,?,64.1*,10.2%,1.1,80.2%,35.4*
Nc1nc(N)c(Cc2ccc(Cl)cc2Cl)c(N)n1,?,-20.7,?,-73.5*,?,-1.2
CCOc1cccc(C2/C(=C(/O)c3ccc4c(c3)CC(C)O4)C(=O)C(=O)N2CCN2CCOCC2)c1 (centres undefined),-8.3%,-6.8,6.6%,22.3,1.0%,-1.9
Cc1[nH]c(=O)[nH]c(=O)c1N1CCOCC1,16.8%,-8.8,22.6%,-33.5,1.6%,-1.2
CCOC(=O)c1c(C)[nH]c(C(=O)OCC(=O)Nc2cccnc2Cl)c1C,10.4%,/,?,-32.1,3.6%,/
Cc1cccc(C)c1N(CC(=O)N1CCCC1)S(C)(=O)=O,?,-7.2,18.6%,4.2,-13.9%,1.4
CCN(CC)CCN1C(=O)C(=O)/C(=C(/O)c2ccc(OC)cc2)C1c1cccs1 (centres undefined),0.0%,66.5*,/,/,?,57.9*
COc1ccc(C(=O)N2CCCCC2c2cc(C(=O)Nc3cccc(C#N)c3)no2)cc1 (centres undefined),/,/,/,1.3,/,/
CCOc1ccc(CN2CCNC(=O)C2CC(=O)NCc2ccccn2)cc1 (centres undefined),-12.4%,7.1,9.4%,6.1,?,36.5*
Cn1c(CCC(=O)Nc2ccc(F)cc2)nc2cc(S(=O)(=O)N3CCOCC3)ccc21,?,/,-3.0%,-3.1,-25.0%,/
COc1ccc(C(=O)NC(=S)NNC(=O)c2ccc3ccccc3n2)cc1,?,50.5,11.2µM*,-97.4*,?,6.2
Cc1ccc([N+](=O)[O-])cc1N=C(c1cccc(Br)c1)N1CCOCC1,13.1µM*,-6.1,?,-8.2,?,-1.8
COC(=O)COc1ccc(Oc2nc(NC(C)(C)C)nc(N3CCOCC3)n2)nn1,/,/,/,8.1,/,/
O=C(Nc1ccc(Br)cc1)C1OCCc2ccccc21 (centres undefined),?,50.5*,?,-7.1,?,17.7*
COc1ccc(C(=O)Nc2cc3c(cc2C(=O)c2ccccc2Cl)OCCO3)cc1,/,/,/,5.6,/,/
O=C1C=CC(=Nc2ccc3c(c2)Cc2ccccc2-3)O1,/,/,6.0%,22.6,/,/
COc1ccc(/C=N/OCC(=O)N2CCCC2)c(OC)c1,40.7%,29.8,16.7%,-26.9,-0.2%,16.9*
SMILES,Pf growth 96h,Shiga toxin inh,HCV inhibitor,HCMV antiviral,Pf growth 48h,Cycloheximide cs
CCOC(=O)N1CCN(S(=O)(=O)N2CCCC(C(=O)NCc3ccc(OC)cc3)C2)CC1 (centres undefined),0.0%,-5.0,-15.4%,+,6.8%,-2.9
CCOc1ccc(C(=O)NCC(=O)N2CCN(c3ccccc3O)CC2)cc1,-23.1%,-3.7,-3.1%,7.1,?,-0.8
CNC(=O)C1(C)Cc2c(-c3ccc4c(c3)OCO4)ccnc2O1 (centres undefined),/,/,/,2.0,/,/
COc1ccc(-c2n[nH]c(=S)n2-c2ccc3c(c2)OCCO3)cc1,-19.2%,15.9,1.7%,9.6,-0.8%,10.9
COc1ccc(S(=O)(=O)N(CC(=O)NCCC(C)C)c2ccccc2)cc1OC,10.5%,5.3,4.9%,?,?,0.4
CC1=C(C(=O)OCc2ccc3c(c2)OCO3)C(c2ccc(O)c([N+](=O)[O-])c2)NC(=O)N1 (centres undefined),67.8%,-2.3,-13.7%,?,-7.9%,1.2
COc1ccc(-c2nc(CN3CCN(C(=O)c4ccco4)CC3)c(C)o2)c(F)c1,?,-4.4,-22.1%,-15.0,?,-3.7
O=C(COc1ccc(-c2ccccc2)cc1)NNC(=O)Nc1ccccc1,?,/,15.3%,5.4,-4.9%,/
CCOC(=O)NC(=S)Nc1ccc(C(C)(C)C)cc1,?,79.9*,-16.1%,-20.6,?,33.4*
COCCNc1ccc2cc(S(=O)(=O)N3CCCCC3)ccc2n1,/,/,/,-3.8,/,/
Cc1ccc(NC(=O)Nc2nnc(-c3ccncc3)s2)cc1C,?,-16.1,?,-91.7*,?,0.8
CCc1ccc(N(C(C)=O)c2nc(CCl)cs2)cc1,94.0%,48.0,-11.9%,-10.7,23.2%,29.3*
COc1ccc(NC(=O)CCC(=O)Nc2nnc(C3CCCCC3)s2)c(OC)c1,11.4%,-3.2,14.6%,?,9.1%,-2.6
C#CCNC(=O)c1cc2sccc2n1C,36.1%,-18.2,9.9%,-39.6,0.2%,13.3
COC(=O)CCC[N+](C)(C)C,10.7µM*,/,/,/,?,/
O=S(=O)(c1ccccc1F)N1CCN(C(=S)NCc2ccccc2)CC1,2.62µM*,-6.2,-3.9%,-31.3,3.7µM*,-1.4
COc1ccc([C@@H]2[C@@H]3C(=O)N(C(C)(C)C)C(=O)[C@@H]3[C@]3(Cc4ccc(Cl)cc4)C(=O)N(c4ccc(Br)cc4)C(=O)N23)cc1,?,14.5,4.8%[8.37 µM],-13.3,?,2.1
Cc1cc2n(n1)C(c1sccc1C)Nc1ccccc1-2 (centres undefined),/,34.7,?,39.9,33.5%,2.6
CC(=O)OC[C@H]1O[C@@H](O[C@H]2C[C@]3(C)C(C[C@@H](O)C4C([C@]5(C)CC[C@@H](C(C)(C)O)O5)CC[C@]43C)[C@@]3(C)CC[C@H](O)C(C)(C)C23)[C@H](O[C@@H]2O[C@@H](C)[C@H](O)[C@@H](O)[C@H]2O)[C@@H](O)[C@@H]1O (some centres undefined),/,/,3.1%,2.6,/,/
CCn1c(C(=O)NCc2ccc(F)cc2)cc2oc3ccccc3c21,/,/,/,-68.5*,/,/
CCC(=O)Nc1cccc(-c2nc3ccc(C)cc3o2)c1,-16.3%,125.2*,?,21.3,158.7%,51.8*
